Data on eleven molecules can be found in PubChem BioAssay (EPA / NIEHS).

Inconclusive results are not listed. Active and inactive are the calls of the source. The calls were made as follows, unless noted: active = hit-call score of the fitted dose curve at least 0.9, where 1 is the maximum; inactive = score below 0.9.

As usually defined, the AC50 is the concentration at which the activity in the assay is half-maximal.

A short description of assay [1]: CCTE_Shafer_MEA_dev_burst_rate: CCTE's Neural Network Formation Assay for Burst Rate, Shafer Lab (AID 2284042).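 As to AC50: potency for loss of burst rate below DMSO control.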 In short, it runs like this:
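Primary rat cortical neurons on PEI-coated 48-well MEA plates (laminin added with cells at plating) (16 electrodes/well), exposed from plating to day 12, dosing renewed at DIV 5 and 9. Burst rate averaged over active electrodes, recorded DIV 5, 7, 9, 12, summarized as AUC; loss versus DMSO.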

Assay [2] in a line: CCTE_Shafer_MEA_dev_bursting_electrodes_number: CCTE's Neural Network Formation Assay for Number of Bursting Electrodes, Shafer Lab (AID 2284043; active = hit-call score of the fitted dose curve at least 0.9, where 1 is the maximum;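 as to AC50: potency is for loss of bursting electrodes relative to DMSO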). In short, it runs like this:
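Primary rat cortical neurons were cultured on PEI-coated 48-well MEA plates (16 electrodes/well) and exposed from plating through day 12, with compound renewed at feeds on DIV 5 and 9. Electrodes bursting ≥1 per 2 min were counted on DIV 5, 7, 9, 12; trapezoidal AUC taken.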

The nature of assay [3]: CCTE_Shafer_MEA_dev_per_burst_interspike_interval: CCTE's Neural Network Formation Assay for Burst Interspike Interval, Shafer Lab (AID 2284044).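 Also: mean spike spacing inside bursts as AUC over recordings on days 5 7 9 12.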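 As to AC50: potency for a decrease of within-burst interspike interval below DMSO level.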 In short, it runs like this:
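Rat cortical primary cultures, 16 electrodes/well; compound from plating, renewed with full media change DIV 5 and 9. Spikes via adaptive detector; per-burst ISI well-mean over active bursting electrodes; AUC of DIV 5/7/9/12 recordings; loss-direction fit vs DMSO.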

Assay [4] can be described thus: CCTE_Shafer_MEA_dev_burst_duration_mean: CCTE's Neural Network Formation Assay for Mean Burst Duration, Shafer Lab (AID 2284045).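 As to AC50: curve fitted for loss meaning shorter burst duration than DMSO.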 The gist of the method:
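Primary rat cortical neurons on PEI-coated 16-electrode MEA wells, exposed from plating through day 12 with compound renewed at DIV 5 and 9; spontaneous activity recorded days 5, 7, 9, 12. Well-mean burst duration collapsed as trapezoidal AUC, fitted for loss versus DMSO.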

Assay [5] is described as follows: CCTE_Shafer_MEA_dev_interburst_interval_mean: CCTE's Neural Network Formation Assay for Mean Interburst Interval, Shafer Lab (AID 2284046).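 Also: well-mean interburst interval of bursting electrodes as AUC over four recording days; curve fitted for decrease in interburst interval relative to DMSO.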 The gist of the method:
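Recordings on days 5, 7, 9 and 12 give well-mean interburst interval across actively bursting electrodes, summarized as area under the curve. Cultures: rat cortical neurons, continuous exposure from day 0, compound renewed at feeds; decrease analyzed versus DMSO.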

Assay [6] in a line: CCTE_Shafer_MEA_dev_inter_network_spike_interval_mean: CCTE's Neural Network Formation Assay for Mean Inter-network Spike Interval, Shafer Lab (AID 2284047). The gist of the method: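 Primary rat cortical neurons on 16-electrode MEA wells, exposed from plating day 0 through DIV 12, compound renewed at DIV 5 and 9 media changes. Mean interval between network-spike peaks recorded DIV 5, 7, 9, 12; collapsed as trapezoidal AUC, fitted downward versus DMSO.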

Assay [7] is described as follows: CCTE_Shafer_MEA_dev_network_spike_number: CCTE's Neural Network Formation Assay for Number of Network Spikes, Shafer Lab (AID 2284048).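 Also: synchronized bursts across electrodes counted on days 5 7 9 12 and integrated as AUC.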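 As to AC50: fit as a loss of signal meaning fewer network spikes than DMSO.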 The gist of the method: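 Primary rat cortical neurons were seeded at 1.5 x 10^5 cells/well on PEI-coated 16-electrode MEA wells with laminin, exposed from plating day 0, compound renewed at DIV 5 and 9. Network spikes were recorded on days 5, 7, 9, 12 and summarized as trapezoidal AUC versus DMSO.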

The nature of assay [8]: CCTE_Shafer_MEA_dev_network_spike_peak: CCTE's Neural Network Formation Assay for Mean Number of Electrodes in Network Spike, Shafer Lab (AID 2284049).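 As to AC50: fitted for loss of signal meaning fewer electrodes in network spikes than DMSO.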 The gist of the method:
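Continuous 12-day exposure of rat cortical cultures, starting at plating, on MEA plates. Endpoint: electrodes participating in network-spike peaks, AUC across DIV 5–12, DMSO as negative control.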

Assay [9] is described as follows: CCTE_Shafer_MEA_dev_network_spike_duration_std: CCTE's Neural Network Formation Assay for Standard Deviation of Network Spike Duration, Shafer Lab (AID 2284052).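 Also: area under curve of spike duration SD across recording days 5 to 12; hits are decreases in network spike duration SD versus DMSO vehicle.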 In short, it runs like this:
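Primary rat cortical neurons on PEI-coated 16-electrode MEA wells, exposed from plating day 0 through day 12 with compound renewed at DIV 5 and 9. Network spike duration SD recorded on days 5, 7, 9, 12, collapsed as trapezoidal AUC; loss-of-signal fit versus DMSO.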

Assay [10] can be described thus: CCTE_Shafer_MEA_dev_per_network_spike_spike_number_mean: CCTE's Neural Network Formation Assay for Mean Number of Spikes in a Network Spike, Shafer Lab (AID 2284053).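 As to AC50: fitted as decrease in spikes per network spike relative to DMSO.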 The gist of the method:
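Primary rat cortical neurons on 48-well, 16-electrode MEA plates were exposed from plating to DIV 12, with dosing renewed on DIV 5 and 9. Spikes per network spike (0.05 s peak window) were recorded on DIV 5, 7, 9 and 12 and collapsed as trapezoidal AUC versus DMSO.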

A short description of assay [11]: CCTE_Shafer_MEA_dev_per_network_spike_spike_percent: CCTE's Neural Network Formation Assay for Percent of Spikes in a Network Spike, Shafer Lab (AID 2284054). In short, it runs like this:
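Primary rat cortical neurons on 16-electrode MEA wells (PEI-coated, laminin at plating), exposed from day 0 with renewal at DIV 5 and 9; spikes within 0.05 s of network-spike peaks over total spikes, AUC across days 5, 7, 9, 12.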

A short description of assay [12]: CCTE_Shafer_MEA_dev_LDH: CCTE's Lactate Dehydrogenase Assay for Cytotoxicity in the Neural Network Formation Assay, Shafer Lab (AID 2284068; active = hit-call score of the fitted dose curve at least 0.9, where 1 is the maximum;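 also: exposure for twelve days from plating with re-dosing on DIV 5 and 9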). In short, it runs like this:
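Primary rat cortical neurons were plated on PEI/laminin MEA plates and exposed from day 0 for twelve days, with compound renewed at DIV 5 and 9. Cytotoxicity was determined by spectrophotometric LDH assay relative to DMSO.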

A short description of assay [13]: CCTE_Shafer_MEA_dev_AB: CCTE's Alamar Blue Assay for Cytotoxicity in the Neural Network Formation Assay, Shafer Lab (AID 2284083; active = hit-call score of the fitted dose curve at least 0.9, where 1 is the maximum;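 also: twelve days of exposure from plating with re-dosing on DIV 5 and 9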). In short, it runs like this:
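Primary rat cortical neurons on PEI-coated 48-well MEA plates, 1.5 x 10^5 cells/well in laminin drop; compound exposure from day 0 of plating for twelve days, renewed at medium changes on DIV 5 and 9. Viability read as resazurin reduction by fluorescence, relative to DMSO.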
On the technique in general: Resazurin is reduced to fluorescent resorufin, in cell work by metabolically active cells.

Assay [14] deals with Estrogen receptor (Homo sapiens) (UniProt P03372). Put plainly: CCTE_Deisenroth_AIME_384WELL_LUC_Inactive: CCTE's 384-well Estrogen Receptor Transactivation Assay without AIME metabolic competence (ERTA luciferase; metabolism negative), Deisenroth Lab (AID 2284038; active = hit-call score of the fitted dose curve at least 0.9, where 1 is the maximum;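 also: VM7Luc4E2 breast cells given medium preincubated 2 h with S9-free microspheres; hits raise estrogen receptor luciferase signal so potencies reflect agonists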). The gist of the method:
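Metabolism-negative mode: chemicals (10-point, 0.002–200 uM) held 2 h with alginate-water microspheres, then conditioned medium applied to VM7Luc4E2 cells for 24 h. Luciferase induction referenced to 17beta-estradiol.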

Assay [15] is described as follows: CCTE_Shafer_MEA_acute_AB: CCTE's Alamar Blue Assay for Cytotoxicity in the Neural Acute Assay, Shafer Lab (AID 2284069; active = hit-call score of the fitted dose curve at least 0.9, where 1 is the maximum;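 also: active compounds lower the viability signal compared with DMSO wells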). The gist of the method:
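Primary rat cortical neurons on MEA plates, exposed acutely after baseline recording on day 13 or 15 post-plating. Viability by CellTiter Blue resazurin reduction (1:6 reagent dilution), fluorescence 544/590 nm; loss of signal versus DMSO.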

In the next assay the test system is DIO2 (gene 1734). Put plainly: CCTE_GLTED_hDIO2: CCTE's human Deiodinase 2 (DIO2) Inhibition Assay, Great Lakes Toxicology and Ecology Division (GLTED) Lab (AID 2284050; active = hit-call score of the fitted dose curve at least 0.9, where 1 is the maximum). The gist of the method: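 Cell-free human DIO2 incubated 3 h with chemical; liberated iodide quantified by Sandell-Kolthoff absorbance. Triplicate plates; loss of signal fitted vs DMSO.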
Another assay has as its system DIO3 (gene 1735). Put plainly: CCTE_GLTED_hDIO3: CCTE's human Deiodinase 3 (DIO3) Inhibition Assay, Great Lakes Toxicology and Ecology Division (GLTED) Lab (AID 2284055; active = hit-call score of the fitted dose curve at least 0.9, where 1 is the maximum;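 also: potency is for inhibition seen as loss of released iodide signal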). In short, it runs like this:
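Human DIO3 from an adenovirus expression system is incubated 3 h with test chemical. Released iodide is quantified by Sandell-Kolthoff absorbance, in triplicate plates. Loss of signal is fitted relative to DMSO.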

A short description of assay [16]: CCTE_Shafer_MEA_dev_active_electrodes_number: CCTE's Neural Network Formation Assay for Number of Active Electrodes, Shafer Lab (AID 2284040; active = hit-call score of the fitted dose curve at least 0.9, where 1 is the maximum;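 as to AC50: potency for loss of active electrodes versus DMSO so lower counts are hits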). In short, it runs like this:
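Primary rat cortical neurons on 16-electrode MEA wells, exposed from day 0 through day 12 with compound renewed at DIV 5 and 9 feeds. Active electrodes (mean firing ≥5 spikes/min) counted at DIV 5, 7, 9, 12; trapezoidal AUC across days, loss-of-signal versus DMSO.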

Sequence of Estrogen receptor (Homo sapiens) (P03372 whole entry, looked up): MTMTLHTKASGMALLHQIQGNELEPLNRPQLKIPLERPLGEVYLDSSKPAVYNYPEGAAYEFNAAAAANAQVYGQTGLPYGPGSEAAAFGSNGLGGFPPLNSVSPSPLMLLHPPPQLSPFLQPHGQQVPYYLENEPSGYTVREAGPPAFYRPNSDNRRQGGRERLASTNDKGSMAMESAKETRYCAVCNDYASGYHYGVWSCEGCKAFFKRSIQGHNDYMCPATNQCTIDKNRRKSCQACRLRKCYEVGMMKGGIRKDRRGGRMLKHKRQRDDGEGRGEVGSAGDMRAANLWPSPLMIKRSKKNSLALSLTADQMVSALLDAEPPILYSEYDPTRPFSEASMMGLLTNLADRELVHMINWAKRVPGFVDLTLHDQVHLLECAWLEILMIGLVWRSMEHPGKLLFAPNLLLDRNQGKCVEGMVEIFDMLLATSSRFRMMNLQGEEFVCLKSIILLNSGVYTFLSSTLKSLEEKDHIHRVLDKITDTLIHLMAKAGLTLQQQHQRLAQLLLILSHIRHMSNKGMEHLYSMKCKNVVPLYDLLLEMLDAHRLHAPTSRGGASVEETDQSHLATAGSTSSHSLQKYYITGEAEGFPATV

For `N[C@H]1C(O)O[C@H](CO)[C@H](O)[C@@H]1O` (some centres undefined), the call in assay [1], in [4], in assay [5], in assay [6], in [7] and in [9] was inactive. Besides, the AC50 in assay [2] was 24.8 µM (active); in assay [3], 2.98 µM (active); in assay [8], 25.4 µM (active); in [10], 25.6 µM (active); in assay [11], 27.4 µM (active); in assay [12], 15 µM (active). Moreover, the half-maximal activity concentration (AC50) in assay [13] is 2.98 µM (active).
With `CO[Si](OC)(OC)c1ccccc1`, the call in assay [14] and in assay [15] was inactive.
As to `CCCCCCCC/C=C\CCCCCCCC(=O)OCCO`, the results for the AC50 in the assay on DIO2 (gene 1734) and in the assay with DIO3 (gene 1735) were 19.5 µM (active) and 14 µM (active), respectively.
As to `CC=CC(F)(F)C(F)(F)C(F)(F)F`, the result in assay [16], in assay [1], in assay [2], in assay [3], in assay [4] and in assay [5] was inactive. Also, the outcome in assay [6], in [7], in [8], in [9] and in assay [10] was inactive. In assay [11], the AC50 was 3.82 µM (active).
`CN(C)c1ccc(C(=N)c2ccc(N(C)C)cc2)cc1`: the AC50 in assay [16] is 2.89 µM (active); in assay [1], 1.71 µM (active); in assay [2] it was 2.27 µM (active); in [3], 3.43 µM (active); in assay [4], 4.06 µM (active); in assay [5], 2.95 µM (active). The AC50 in assay [7] was 1.35 µM (active); in assay [8], 2.88 µM (active); in assay [9], 1.73 µM (active); in [10], 2.39 µM (active); in [11], 1.63 µM (active); in assay [12] it was 3.2 µM (active). For the same molecule, the AC50 in assay [13] was 4.33 µM (active). Besides, the outcome in [6] was inactive.
Consider `CCCCCCCCCCCCCOP(=O)(O)O`, for which the figures for the AC50 in the assay with DIO2 (gene 1734) and in the assay on DIO3 (gene 1735) were 80.5 µM (active) and 12 µM (active), respectively.
With `CCCCC/C=C\C/C=C\CCCCCCCC(=O)OC`, the AC50 in the assay with DIO2 (gene 1734) was 46 µM (active); in the assay on DIO3 (gene 1735), 16.8 µM (active).
On to `CCCCCCCC[N+](C)(CCCCCCCC)CCCCCCCC`, for which the AC50 in the assay on DIO2 (gene 1734) was 20.6 µM (active); in the assay on DIO3 (gene 1735) it was 3.85 µM (active).
`Oc1ccc(Cl)cc1Cc1cc(Cl)ccc1O`: the values for the AC50 in the assay on DIO2 (gene 1734) and in the assay on DIO3 (gene 1735) were 88.4 µM (active) and 57.3 µM (active), respectively.
Consider `FC(F)=C(F)OC(F)(F)C(F)(F)C(F)(F)F`, for which the molecule was classed as inactive in assay [1], in [3], in assay [4], in assay [5], in [6] and in [7]. For the same molecule, the call in [8], in assay [9], in assay [10] and in assay [11] was inactive.
For the molecule `CCOC(F)(F)C(F)(F)C(F)(F)C(F)(F)F`, the molecule was classed as inactive in assay [16], in assay [1], in assay [2], in assay [3], in [4] and in assay [5]. In addition, the outcome in [6], in assay [7], in assay [8], in [9], in assay [10] and in assay [11] was inactive. Besides, in assay [13], the molecule was called inactive.
